# Measured values: the supplement of paper PMC3334620
# In all, about 33,000 sequences were measured (“E-score (-0.5 to 0.5)”: median about -0.011, highest 2% from about 0.28 on). This is one part of a sample in which the highest values are shown more often than they occur.
# Target: T1, Gcr1 (UniProt P07261)
# T1 sequence: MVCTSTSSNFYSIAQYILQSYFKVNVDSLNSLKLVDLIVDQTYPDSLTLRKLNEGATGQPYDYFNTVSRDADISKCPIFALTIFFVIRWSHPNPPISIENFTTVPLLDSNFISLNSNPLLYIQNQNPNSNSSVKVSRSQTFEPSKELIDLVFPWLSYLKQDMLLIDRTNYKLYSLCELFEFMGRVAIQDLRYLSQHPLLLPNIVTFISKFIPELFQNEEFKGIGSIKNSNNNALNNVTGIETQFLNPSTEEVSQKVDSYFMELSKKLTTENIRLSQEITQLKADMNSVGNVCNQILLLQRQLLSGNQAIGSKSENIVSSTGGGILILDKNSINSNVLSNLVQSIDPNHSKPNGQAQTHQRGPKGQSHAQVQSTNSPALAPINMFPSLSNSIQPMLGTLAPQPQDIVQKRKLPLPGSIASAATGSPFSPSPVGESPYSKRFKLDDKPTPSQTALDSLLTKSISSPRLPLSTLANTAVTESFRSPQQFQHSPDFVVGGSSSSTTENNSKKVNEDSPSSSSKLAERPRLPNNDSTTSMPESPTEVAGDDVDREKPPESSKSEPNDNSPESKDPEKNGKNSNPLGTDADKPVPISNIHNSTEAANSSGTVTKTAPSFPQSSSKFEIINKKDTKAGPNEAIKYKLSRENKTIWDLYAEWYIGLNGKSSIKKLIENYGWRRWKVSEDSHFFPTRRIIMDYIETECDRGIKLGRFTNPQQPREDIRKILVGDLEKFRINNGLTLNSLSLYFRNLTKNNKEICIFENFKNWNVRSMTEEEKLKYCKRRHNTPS
# Assay: PBM E-score (8-mer binding enrichment) (E-score (-0.5 to 0.5)); higher = stronger / more preferred TF binding
# Conditions: protein concentration: 100 nM; construct: GST-full length
# Procedure: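 Universal 'all 10-mer' protein binding microarrays (Agilent AMADID 015681) probed with GST-tagged S. cerevisiae TFs (full-length or DBD) made by in vitro transcription/translation (PURExpress), about 100-200 nM. Bound TF was detected with fluorescent anti-GST. Each ungapped 8-mer (which stands for itself and its reverse complement) is scored by the PBM enrichment score (E-score), a modified Wilcoxon-Mann-Whitney statistic from -0.5 to +0.5, computed with the Universal PBM Analysis Suite. Scale: above 0.35 generally sequence-specific binding.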
row,Sequence,PBM E-score
1,CCACTAAA,0.314
2,CCGGATGC,0.4
3,ACGGTCGA,-0.354
4,CGGCGTGC,-0.094
5,CGATTTAC,-0.039
6,GACTGGCA,-0.0492
7,CACCAGTC,-0.02
8,TAGCTGCA,-0.0344
9,CGGAACGA,0.0962
10,ACGGAGCT,-0.175
11,ACGCTTCG,-0.0461
12,GGTCGATA,-0.135
13,ACGCTTGA,0.0746
14,CCGGAACG,-0.0389
15,ATGGCGGC,0.0606
16,CGAGCCCA,-0.119
17,CATCCAAA,0.298
18,CTGATGGC,-0.068
19,GGGGGACA,0.0151
20,GCGCTTCA,-0.0425
21,AATGGTGG,-0.00912
22,ATATGCTA,0.115
23,CTGGTTGC,0.288
24,TATGCTAA,-0.0329
25,AGGTTCCA,0.327

row,Sequence,PBM E-score
1,CGAGTCCC,0.168
2,CGTGGAGC,-0.0506
3,CTGTGGGC,0.0855
4,AGTCGAGC,-0.0406
5,AAAGCTAC,-0.0941
6,CAGGAAGC,0.434
7,CTTCCTTA,0.153
8,CAAGCCGA,-0.038
9,CCCACTTA,0.0227
10,AGCGCCCG,0.272
11,CAACCAAA,0.313
12,CAGAAGCG,0.223
13,GGGAGCCC,0.226
14,CAATTAGC,-0.0933
15,CGCGCCCC,0.243
16,CCCTGTAA,0.308
17,CTGGATGC,0.425
18,CGTCCAAG,-0.0458
19,CGTATCTA,0.0661
20,GCGCATCA,0.0737
21,TAGTGGCA,0.289
22,AAAGTCTT,-0.247
23,ACCTGAGA,-0.038
24,CACCACTA,0.298
25,ATACTAGA,0.0992

row,Sequence,PBM E-score
1,ACAGGAAC,0.144
2,GCTTCAAA,0.192
3,ACAAAGCT,0.0432
4,ACAGAGGT,0.0543
5,AAAAGCTA,-0.0743
6,AAGAAAAT,0.304
7,ACCGTGGG,-0.00593
8,AAGGGGTC,-0.19
9,ATGGAATA,0.0994
10,GGATGCTA,0.44
11,ACACAAGG,-0.0735
12,AGAGGAAA,-0.0469
13,TACCAGTA,0.224
14,CCTCGGTC,-0.223
15,CAGAATCC,0.161
16,AGGGCATC,0.129
17,CGAGAGGA,-0.113
18,GGAACCCC,0.394
19,ACAGTGGC,0.00948
20,CCCATTTA,0.293
21,AATAGGAT,0.187
22,CAACTTCC,0.321
23,AAGCTGCT,0.185
24,ACACGAAG,0.238
25,GACGGACA,-0.264

row,Sequence,PBM E-score
1,GCCGGCTA,-0.145
2,ACGTCCTA,0.0954
3,ACTATTGC,0.0299
4,GAAGCCTC,0.283
5,CCGGACGG,-0.116
6,GATCTCAC,-0.257
7,ACACTGGT,0.035
8,ATATTTGA,0.0958
9,ACCGGATG,0.349
10,CCGGCGCA,-0.0778
11,CGGAACCC,0.348
12,GGTAAAAC,-0.056
13,ACGGGGTA,0.129
14,AATTAGGC,0.327
15,CACATCCA,0.0944
16,CCCCACAA,0.305
17,AGATCAGA,-0.0273
18,AGGCGCCT,0.321
19,GCAAAGAA,0.00261
20,GAGAGGAA,0.128
21,ATGACATA,0.127
22,TCTCAAAA,0.137
23,CATACTGG,0.209
24,AACCTGTA,0.211
25,ATCCTGAA,0.31

row,Sequence,PBM E-score
1,ATCCCCCG,0.175
2,AAGCTGCC,0.347
3,CTCTCGCA,0.0115
4,TCCCTCAA,0.00435
5,CCCCAGAC,0.0344
6,AAGAAATT,0.0237
7,ACTGCTAA,-0.0287
8,CTGGCGGC,0.265
9,CCGGAGAA,-0.189
10,TAATTGAA,0.228
11,GATCCCCC,0.176
12,CGGGTCTA,0.0247
13,GCAGCTGA,0.336
14,AAACTGGT,0.178
15,CTGGCTGC,0.35
16,CAGCCCCG,-0.107
17,CCCCACAC,0.108
18,CCGGTTGA,0.0186
19,TACCGTAA,0.0593
20,AGGGGAAT,0.341
21,CGATTCCA,0.178
22,ACGTCAGA,-0.0561
23,CATTGTTC,-0.0803
24,GATGCCCC,0.248
25,TGGAACAA,-0.0703

row,Sequence,PBM E-score
1,CCTGTGAG,-0.218
2,GCTAGCCA,-0.232
3,CGCTTCTA,0.259
4,ACCCACTG,0.147
5,CTCGGGCC,-0.107
6,CAAACTGA,0.105
7,CAACTGGA,0.212
8,GGGCCTAC,-0.25
9,TAACTGGA,0.225
10,CCGGATGA,0.112
11,CAAGACAC,0.0836
12,ATCATCCG,-0.191
13,ACACACTC,0.0505
14,ACACCCTA,-0.021
15,AACTCGGA,0.0328
16,CATGCCTA,-0.112
17,GACCAGAA,0.131
18,AGTTCGAA,-0.0147
19,AATAGACG,0.286
20,CGTAGACG,-0.0412
21,CGATCGAC,-0.154
22,ATACGCAT,0.23
23,GCGCGCCC,0.0734
24,CCGCAACC,0.316
25,CGTTCCAC,0.0103

row,Sequence,PBM E-score
1,CGTTCCCA,-0.0578
2,TGAGCCCA,0.0335
3,ACGTCCCA,-0.153
4,AATTTACT,0.155
5,CGAACCTA,-0.117
6,CCGGATCC,0.279
7,CGGGAGCC,0.337
8,ACATGTGA,-0.0765
9,GTAGCTAA,-0.0197
10,AGACGCCA,0.283
11,CACGAAGA,-0.098
12,AGCCTTGA,-0.273
13,CAACGCCC,0.0625
14,GGCATCAA,0.0535
15,CTCAATCA,0.119
16,ATGTGAAA,-0.0826
17,CTCCACTA,0.215
18,ATTTTACC,0.0326
19,CCACTAAG,0.374
20,CAGGAACA,-0.125
21,AGAACCCA,0.234
22,CTGGCGTC,0.279
23,GATTAGGA,0.169
